PAFAH1B3 FP inh – PAFAH1B3 (human) inhibition. AID 492972. inhibition, % at 3.39 µM. recombinant PAFAH1B3, FP-rhodamine probe, fluorescence polarization. 340,000 compounds, 0.28% hits;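 active = inhibition above the screen-wide average of all tested compounds plus 3 SD, cut at about 25% in these data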;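 also: 0% = enzyme with DMSO only and 100% = wells lacking PAFAH1B3 protein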
pPAFAH inh – pPAFAH (human) enzyme inhibition; 330,000 compounds, 1.5% hits; AID 463082; recombinant pPAFAH, FP-rhodamine probe fluorescence polarization; Q13093; inhibition, % at 3.39 µM;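 active = inhibition above the mean inhibition across the screen plus 3 SD, cut at about 25% in these data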;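 also: inhibitors block binding of the rhodamine activity-based probe so polarization drops; 0% = enzyme with DMSO and 100% = wells lacking pPAFAH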
PP5 inh – blocks human protein phosphatase 5 activity; P53041; purified PP5c, OMFP substrate fluorescence; inhibition, % at 6.7 µM; 320,000 compounds, 0.18% hits;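 active = inhibition above the campaign's mean inhibition across all tested compounds plus 3 SD, cut at about 9.5% in these data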;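 also: 0% = DMSO only and 100% = 100 µM cantharidin control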
PP1 counter – PP1-alpha (human) inhibition in PP5 counter-screen. P62136. purified PP1alpha, OMFP fluorescence. inhibition, % at 6.7 µM. 320,000 compounds, 0.9% hits. AID 2235;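 active = inhibition above the mean inhibition of all tested compounds plus 3 SD, computed separately for each screening campaign, cut at about 15% in these data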
Target sequence (P62136 whole entry, looked up): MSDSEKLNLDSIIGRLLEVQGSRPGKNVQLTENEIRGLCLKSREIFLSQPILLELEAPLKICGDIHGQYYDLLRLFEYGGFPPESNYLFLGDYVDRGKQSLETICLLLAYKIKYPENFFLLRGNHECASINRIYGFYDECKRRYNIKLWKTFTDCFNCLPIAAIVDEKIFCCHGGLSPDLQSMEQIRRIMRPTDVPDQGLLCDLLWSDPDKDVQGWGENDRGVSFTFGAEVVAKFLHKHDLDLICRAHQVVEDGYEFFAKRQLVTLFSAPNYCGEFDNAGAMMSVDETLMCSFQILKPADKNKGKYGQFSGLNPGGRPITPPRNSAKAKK
PAFAH1B2 FP inh – inhibitors of human PAFAH1B2; 340,000 compounds, 1.2% hits; inhibition, % at 3.39 µM; recombinant PAFAH1B2, FP-rhodamine activity probe, fluorescence polarization;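 active = inhibition above the mean of all tested compounds plus 3 SD, cut at about 24% in these data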;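 also: 0% = enzyme with DMSO and 100% = wells lacking PAFAH1B2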
Target sequence (P68402 whole entry, looked up): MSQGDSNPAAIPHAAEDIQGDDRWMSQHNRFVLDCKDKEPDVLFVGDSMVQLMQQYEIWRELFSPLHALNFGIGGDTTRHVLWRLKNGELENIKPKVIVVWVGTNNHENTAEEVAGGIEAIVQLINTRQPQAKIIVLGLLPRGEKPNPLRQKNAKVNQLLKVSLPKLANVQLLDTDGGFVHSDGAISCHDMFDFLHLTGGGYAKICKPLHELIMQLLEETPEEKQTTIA
PAFAH2 FP inh – PAFAH2 (human) inhibition. Q99487. recombinant PAFAH2, FP-rhodamine activity probe, fluorescence polarization. inhibition, % at 3.39 µM. 340,000 compounds, 0.99% hits;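 active = inhibition above the mean over all tested compounds plus 3 SD, cut at about 30% in these data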;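 also: inhibitors block probe labeling of enzyme so polarization drops; 0% = enzyme with DMSO and 100% = wells lacking PAFAH2 protein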
PAFAH1B3 confirm – confirmation of human PAFAH1B3 inhibitors. AID 493032. recombinant PAFAH1B3, FP-Rh activity-based probe, fluorescence polarization. 390 compounds, 30% hits. shares compounds with PAFAH1B3 FP inh. inhibition, % at 3.39 µM;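 active = average inhibition over triplicate runs above the hit cutoff set in the earlier primary screen, cut at about 25% in these data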;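 also: 0% = enzyme with DMSO and 100% = wells lacking PAFAH1B3 protein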
* = called active by the depositor; nt = no result shown; ! = a repeat was not active. This is a sample that favours compounds with a hit; in the whole collection about 3.4% have one here.

SMILES	PAFAH1B3 FP inh	pPAFAH inh	PP5 inh	PP1 counter	PAFAH1B2 FP inh	PAFAH2 FP inh	PAFAH1B3 confirm
CCN(C(=O)COC(=O)c1ccc(SC)cc1OC)C1CCS(=O)(=O)C1 (stereo unspecified)	14	-2	nt	nt	4	14	nt
CCn1c(=O)c2ccccc2n(CC(=O)NC2CCCCC2)c1=O	-5	-4	1	0	2	7	nt
Nc1nnc(SCC(=O)NNC(=O)c2ccccc2F)s1	2	0	nt	nt	0	6	nt
O=C(NCCc1ccccc1)C1CCCN(S(=O)(=O)c2cnc[nH]2)C1 (stereo unspecified)	6	0	0	-8	6	-1	nt
Cc1ccc2c(c1)sc(-c1ccc(N(C)C)cc1)[n+]2C	10	0	0	3	-5	-9	nt
COCC(=O)OC1CCn2c1nc1c2C(=O)C(C)=C(NC(C)=O)C1=O (stereo unspecified)	69*	nt	nt	nt	21	26	55*
CCN(c1ccccc1)c1cc2ccccc2c(=O)[nH]1	26*	3	4	-3	13	7	8
O=C(CCn1nnc2ccccc21)Nc1nnc(COc2ccccc2F)s1	1	0	4	1	18	2	nt
O=C(O)c1cccc(NC2=C(Cl)C(=O)c3ccccc3C2=O)c1	27*	nt	nt	nt	13	21	23
Cc1ccc(CN2CCSc3ccc(C(=O)NC4CCCC4)cc32)cc1	7	-1	3	-1	1	-5	nt
COc1ccc(-c2csc(NC(=O)c3ccccc3C(=O)O)n2)cc1	-1	-2	2	-3	1	-7	nt
COCCNC(=O)/C(C#N)=C/c1ccc(OC(=O)c2cccs2)c(OC)c1	26*	nt	nt	nt	1	3	12
O=C(Nc1ccccn1)C1CCCN1S(=O)(=O)c1ccc(Cl)cc1 (stereo unspecified)	4	3	2	-4	1	-1	nt
O=C(Nc1ccc([N+](=O)[O-])cc1)N1CCCCCC1	3	1	2	-1	-1	-2	nt
C[n+]1c2cc(N)ccc2cc2ccc(N)cc21	33*	nt	nt	nt	13	18	28*!
CCC(C)n1c(NC(=O)c2ccccc2)c(C#N)c2nc3ccccc3nc21 (stereo unspecified)	35*	14	6	5	2	-2	8
Cc1ccc2nsnc2c1NC(=O)Cc1ccc(Cl)cc1	5	3	2	-4	-3	3	nt
CC(Nc1cccc2ccccc12)C(=O)N/N=C/c1ccccn1 (stereo unspecified)	36*	3	0	-3	11	23	11
Cc1c(C(=O)N/N=C/c2ccccn2)nnn1-c1nonc1N	12	-8	3	1	2	0	nt
CC1OC(Nc2cccc3ccccc23)C(O)C(O)C1O (stereo unspecified)	32*	0	2	3	4	14	9
CCOC(=O)c1c(C)oc2c1c(C=NCc1ccccn1)c(O)c1ccccc12	56*	nt	nt	nt	13	16	17
CC(C)Cn1c(N)c(C(=O)NCC2CCCO2)c2nc3ccccc3nc21 (stereo unspecified)	32*	13	5	2	8	12	14
On1nnc2c3ccccc3c3ccccc3c21	38*	3	1	1	10	3	42*
NNC(=O)/C(=N/Nc1ccccc1)S(=O)(=O)c1ccc(Cl)cc1	40*	12	4	8	3	-4	37*
O=C1C(Cl)=C(Nc2ccccc2)C(=O)c2ccccc21	26*	4	0	4	11	15	20
SMILES	PAFAH1B3 FP inh	pPAFAH inh	PP5 inh	PP1 counter	PAFAH1B2 FP inh	PAFAH2 FP inh	PAFAH1B3 confirm
CC(=O)Oc1cccc(N2C(=O)c3cccc4c([N+](=O)[O-])ccc(c34)C2=O)c1	28*	5	-4	-1	14	1	40*
CC(C)(C)NCC(O)COc1cccc2c1C[C@H](O)[C@H](O)C2 (stereo partly specified)	33*	1	-2	-4	-7	-4	9
CCOc1ccc(NC2=CC(=O)C(=O)c3ccccc32)cc1	49*	nt	nt	nt	15	14	31*
OC[C@@H](O)C1OC2NC(=S)OC2C1O (stereo partly specified)	10	2	0	1	2	-3	nt
O=C(CSc1ncc(S(=O)(=O)c2ccccc2)c(=O)[nH]1)Nc1ccccc1Cl	56*	-5	3	-9	-1	8	51*
COc1ccc(S(=O)(=O)NNC(=O)Cc2csc(C)n2)cc1[N+](=O)[O-]	-1	1	-1	-1	1	6	nt
CCN1C(=O)[C@H]2[C@@H](c3ccc(-c4ccc(Cl)c(Cl)c4)c(OC)c3)N3CCCC[C@@]3(C(=O)OC)[C@H]2C1=O	3	4	nt	nt	-1	1	nt
Cc1cccc(Cn2nnc3c2C(=O)c2ccccc2C3=O)c1	30*	1	2	3	10	7	9
CCCNC(=O)NNC(=O)c1ccc(F)cc1	6	6	-2	-5	3	-1	nt
Cc1ccc(-n2[nH]c(C)c(/C=N/NC(=O)c3ccc(O)cc3O)c2=O)cc1	27*	13	4	5	14	7	14
CC(C)(C)OC(=O)C[C@@H]1C/C=C\C[C@@H](CC(=O)N(CCO)Cc2ccccc2)C(=O)NCCOC1=O	3	3	nt	nt	-1	-7	nt
COc1ccc(-c2cc(-c3ccccc3)c(C#N)c(SCC(=O)O)n2)cc1	7	1	0	-2	7	-5	nt
CCCCn1c(N)c(N(CCC(C)C)C(=O)COC(=O)c2ccc([N+](=O)[O-])s2)c(=O)[nH]c1=O	30*	2	nt	nt	13	25	22
CC(=O)c1c(C)[nH]c(C(=O)Nc2ccc(Cl)c(S(=O)(=O)N3CCOCC3)c2)c1C	28*	-3	2	-1	8	2	5
OCC#Cc1ncc(C(F)(F)F)cc1Cl	28*	4	0	0	1	-3	25
Cc1ccccc1-n1c(-c2ccncc2)n[nH]c1=S	-1	-3	1	-6	0	-6	nt
O=C(Nc1ccc(O)cc1)C1CC=CCC1 (stereo unspecified)	27*	17	1	2	13	26	12
COc1ccc(-c2cc(C(=O)NCC(c3ccccc3)N(C)C)c3ccccc3n2)cc1OC (stereo unspecified)	1	5	1	0	4	8	nt
O=C(O)c1ccc(NC2=C(Cl)C(=O)c3ccccc3C2=O)cc1	33*	-2	1	-2	12	12	23
O=C(Nc1ccc(N2CCOCC2)cc1)c1ccc2nc(-c3ccco3)c(-c3ccco3)nc2c1	-2	16	2	-3	0	0	nt
COc1ccc2cc(C(=O)N/N=C/c3sc4ccccc4c3O)ccc2c1	30*	24	2	9	19	-6	19
O=C1C=C(Nc2cccnc2)c2ccccc2C1=O	53*	nt	nt	nt	8	8	27*
